Screening data: PubChem, National Center for Advancing Translational Sciences (NCATS)
FMDV RLuc: Primary qHTS Assay for Foot and Mouth Disease Virus Antivirals against NCGC Sytravon and CBC Compound Libraries: Renilla Luciferase Signal. FMDV replicon cells, Renilla luciferase signal. Potency, µM (titrated, usually from 57.5 µM), inactives show top-dose activity change, negative = inhibition, hits mostly inhibitors. hit rate 0.32% among 120,000. AID 1745857, 2022; note: nearly all actives have a fitted effect of over 55% in size
FMDV antiviral: Primary qHTS Assay for Foot and Mouth Disease Virus Antivirals against NCGC Sytravon and CBC Compound Libraries: Firefly Luciferase Signal | FMDV antiviral cell assay, firefly luciferase signal | Potency, µM (doses to about 57.5 µM), inactives show at the top dose activity change, negative = inhibition, actives largely listed as inhibitors | hit rate 0.23% among 120,000 | AID 1745856, 2022; note: nearly all actives have a fitted effect of over 60% in size
The depositor's hits bear a star; ? = inconclusive; ! = not active in a repeat; [ ] = dose if it differs, or a comment. Only some compounds are listed: those with a hit (about 0.4% of all), similar ones and a draw of the others. Calls come from the whole dose curve. % is set by controls: 0 for no effect and ±100 for the full control effect; potency is the fitted concentration of half-maximal effect.

SMILES	FMDV RLuc	FMDV antiviral
CCCCOC(=O)c1ccc(NC(=O)c2ccc3c(c2)CCN3S(=O)(=O)c2ccccc2)cc1	-11%	-39%
Cc1nc2cc(-c3cccc(F)c3)nn2c(C)c1CCC(=O)Nc1ccc(CN2CCCC2)cc1	-17%	?
Cn1nc(CC(=O)Nc2ccc(O)cc2)c2ccccc2c1=O	-24%	?
COc1cc(C)ccc1Oc1ccc(NC(=O)c2ccc3c(c2)NC(=O)CS3)cn1	25µM*	?
O=C1CSc2ccc(C(=O)Nc3ccccc3)cc2N1	5%	171%
CCN1CCN(C(C(=O)O)c2c[nH]c3cc(NC(=O)c4ccccc4)ccc23)CC1 (stereo unspecified)	1%	13µM*
Cc1cc(C(=O)O)ccc1-c1ccc(C=C(C#N)C#N)o1	2%	0%
COc1ccc(-c2c(C)oc3c(C)c(OCCN4CCCCC4)ccc3c2=O)cc1	-7%	73%
Nc1nccnc1C(=O)NCc1ccc(Oc2cccc(F)c2)nc1	8.9µM*	?
O=C(CSCc1coc(-c2ccc(Cl)cc2)n1)N1CCCCC1	20µM*	-13%
COc1ccc(CCNC(=O)c2c(O)nc3c(C)cccn3c2=O)cc1OC	-13%	-18%
CCSc1nc(N)c2c(n1)NC1=C(C(=O)CC(C)(C)C1)C2c1cccs1 (stereo unspecified)	0%	0%
COc1cc(/C=C/C(=O)OC2CCC(C(C)(C)C)CC2)cc(OC)c1OC (stereo unspecified)	10%	0%
O=C(Nc1ccc2ccccc2n1)c1ccc(S(=O)(=O)N2CCCCC2)cc1	32µM*	?
O=S(=O)(Nc1nc2ccccc2nc1Nc1ccc(F)cc1)c1ccc(F)cc1	3.5µM*	2.5µM*
CCN(CC)C(=O)COc1cc(O)c2c(=O)cc(-c3ccccc3)oc2c1	8%	17%
O=C(Nc1ccc(N2CCN(Cc3ccccc3)CC2)cc1)c1cnc2ccccc2n1	7.9µM*	?
Cc1nc2cc(NC(=O)c3cccc(Cl)c3)ccc2o1	-28%	0%
Cc1cccc(Cn2c(=O)n(-c3ccccc3C)c(=O)c3c2c2cc(C)ccc2n3C)c1	-9%	-16%
COc1cccc(Nc2nc3ccccc3nc2NS(=O)(=O)c2cccc(Cl)c2)c1	32%	?
CCOc1cccc(C(C)NC(=O)N(C)Cc2ccc(C#N)cc2)c1 (stereo unspecified)	-10%	-1%
COc1ccc(CNCCc2ccc(F)cc2)cc1	4%[1.06 µM]	0%
COc1ccc(NC(=O)COc2ccc(Cl)cc2Cl)c2cccnc12	?	2.5µM*
COc1cc(/C=C/C(=O)c2ccccc2C)cc(OC)c1OC(F)F	28µM*	?
CCN(CC)CCNc1nc(C)c2c(c1C#N)CCCC2	-17%	-7%
SMILES	FMDV RLuc	FMDV antiviral
CC(OC(=O)c1ccc2ccccc2n1)C(=O)NC1(C#N)CCCCC1 (stereo unspecified)	2%	9%
O=C(NCCCN1CCCCCC1)C1CCC1	-19%	17%
CCCCN(C)C(=O)C1CCCN(c2ncnc3onc(C)c23)C1 (stereo unspecified)	2µM*	?
O=C(Cc1cccc(F)c1)NCc1ccnc(OCc2ccccc2)c1	6%	39%
COc1cccc(CN2CCC(C(O)(c3ccccc3)c3ccccc3)CC2)c1OC	16%[1.06 µM]	?
CC(=O)N1CCN(C(=O)CCc2ncc(-c3ccccc3)o2)CC1	-15%	20%
COc1ccc(CCNc2oc(COc3cccc(C)c3)nc2C#N)cc1OC	-14%	-9%
CCC1CN(C(=O)C2CCN(c3nc4ccccc4o3)CC2)CCO1 (stereo unspecified)	-4%	17%
CC1=C(C(=O)Nc2ccc(C)cc2C)C(c2ccc(C)cc2)NC(=S)N1 (stereo unspecified)	-4%	-6%
Cc1c(C(=O)Nc2ccc3oc(-c4cncc(Br)c4)nc3c2)cccc1[N+](=O)[O-]	0%	103%
O=C(Nc1ccncc1)c1ccc(SC(F)(F)F)cc1	20µM*	?
COC(=O)C1(NC(=O)COc2ccc(Cl)cc2Cl)CCCCC1	8.9µM*	8.9µM*
Cc1nn(C)c(C)c1S(=O)(=O)N(CC(=O)Nc1ccc(F)c(Cl)c1)c1ccc(C(C)C)cc1	32%	-7%
COc1ccccc1C(=O)Nc1nc(-c2ccc(Br)cc2)ns1	-4%	-3%
Cc1ccc(NC(=O)Cc2ccc(-n3c(C)nc4cccnc43)cc2)c(Cl)c1	10µM*	14µM*
CN(CC(=O)Nc1cc2[nH]c(=O)[nH]c2cc1Br)Cc1ccccc1N1CCCCC1	-20%	-17%
CC(=O)OC1CC2(O)[C@@H]3CCC4CC(OC5CC(O)C(OC6CC(O)C(OC7CC(O)C(O)C(C)O7)C(C)O6)C(C)O5)CCC4(C)[C@H]3CCC2(C)C1C1=CC(=O)OC1 (stereo partly specified)	?	0.63µM*
CCc1c(C)sc(NC(=O)C(C)(C)C)c1C#N	30%	9%
Fc1ccc(-c2cc(C(F)(F)F)nc(NCc3ccccc3)n2)cc1	-5%	-9%
COc1ccc(NC(=O)CSc2nc3nc(C)cc(C)n3n2)cc1	-17%	9%
CCCCCCCCCCCCCCCC[N+](C)(C)C	-16%	-27%
O=C(NC1CCCC1)c1ccc2c(c1)N(Cc1ccc(F)cc1)C(=O)c1ccccc1S2	18%	-22%
COc1ccc(Nc2cc(C)nc(Nc3ccc(NC(=O)CCc4ccccc4)cc3)n2)cc1	?	13µM*
CC(=O)c1ccc(NC(=O)C2=Cc3sc4c(c3CS2)CCCC4)cc1	3%	15%
CCNC(=O)N1CCN(CCCC(c2ccc(F)cc2)c2ccc(F)cc2)CC1	?	14%[11.5 µM]
SMILES	FMDV RLuc	FMDV antiviral
CN=C(NC)NCc1ccc(Br)s1	0%	-7%
O=C(Nc1ccnn1Cc1cccs1)c1ccc(S(=O)(=O)N2CCCC2)cc1	?	14µM*
CCCOc1cccc(C(=O)Nc2ccc(-c3cc4ccccc4oc3=O)c(C)c2)c1	-14%	3%
CCc1cc2c(=O)c(Oc3ccc(I)cc3)c(C(F)(F)F)oc2cc1OC(=O)c1ccc(Br)cc1	12%	6%
N#C/C(=C/c1ccc(OC(F)F)cc1)C(=O)c1c[nH]c2cc(F)ccc12	1%	-7%
CCCCN=C(N)N=C(N)N	-1%	-8%[11.5 µM]
CC(C)CNc1nc(-c2ccc(S(=O)(=O)N3CCCC3)cc2)cs1	22µM*	?
Cc1cccc(-c2nnc(SCC(=O)N3CCCCC3)o2)c1	9%	131%
O=C(Nc1ccc(OC(F)(F)F)cc1)c1cc2ccccn2n1	8.9µM*	20%
CC1CCN(CCNC(=O)C2CCN(CC(F)(F)F)CC2)CC1	-8%	4%
Cc1ccc2c(C=O)c(C)[nH]c2c1	30%	0%
CCOC(=O)c1noc2ncn(CC(=O)Nc3cc(C)c(Cl)cc3OC)c(=O)c12	-18%	-9%
CCC1CCC(N(C(=O)Cc2nc(-c3cccs3)oc2C)C2CC2)CC1 (stereo unspecified)	-20%	35µM*
Cc1nc2cc(-c3ccccc3)nn2c(C)c1CCC(=O)Nc1ccc(F)cc1	-3%	3.2µM*
Cc1cc2ccccc2n1-c1ccc(C(=O)N2CCC(C(=O)NCc3ccc(Cl)cc3)CC2)s1	?	25µM*
Nc1ccc2c(c1)C(=O)OC2	-3%	-1%
